# Test system: EPHB6
# Details: concentration: 1 μM,replicates: in singlicate; n = 1
# 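Note: KINOMEscan kinase panel screen.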
row,SMILES,%Inh [%]
1,CS(=O)(=O)c1cccc(CNc2nc(Nc3ccc4c(c3)[C@@H]3C[C@@H]4CNC3=O)ncc2C(F)(F)F)c1,72
2,CSc1nccc(-c2c(-c3ccc(F)cc3)ncn2CCCN2CCOCC2)n1.Cl [SB-217146],0
3,O=C1NCCc2[nH]c(-c3ccncc3)cc21,8
4,FC(F)(F)c1cc(Br)cc(Nc2nccc(-c3cnn4ncccc34)n2)c1 [GW810578],48
5,CN(c1ccc2c(c1)nc(NCc1ccc(F)cc1)n2C)c1ccnc(Nc2ccc(CS(C)(=O)=O)cc2)n1.Cl [GW813244],78
6,Cc1ccc(CC(=O)N2CCc3cc(-c4cn(C)c5ncnc(N)c45)ccc32)cc1 [GSK2634758],53
7,O=C(NCC1CC1)c1ccc(-c2cc(C(=O)NC3CC3)ccc2F)cc1 [GW810445],0
8,CCn1c(-c2nonc2N)nc2cncc(Br)c21 [SB-738004],29
9,CN1CCN(CCCNc2nccc(-c3c(-c4ccc(F)cc4)nn4cc(C(N)=O)ccc34)n2)CC1 [GW622475],44
10,O=C(NOCC1CC1)c1cc(Br)c(F)c(F)c1Nc1ccc(I)cc1Cl,0
11,Cc1n[nH]c2cc(Nc3ccnc(Nc4cccc(CN5CCOCC5)c4)n3)ccc12 [GW682569],87
12,C[C@@H]1CCN(C(=O)N2CCCC2)C[C@@H]1N(C)c1ncnc2[nH]ccc12,34
13,CS(=O)c1ccc(-c2coc3ccc(-c4n[nH]c(=O)o4)cc23)cc1 (centres unmarked),25
14,CC(C(=O)NC1CCN(c2ccnc(Nc3ccc(F)cc3)n2)C1)c1ccc(Cl)cc1 (centres unmarked) [GSK1379713],0
15,COC(=O)Nc1nc2cc(Oc3ccc(NC(=O)Nc4cc(C(F)(F)F)ccc4Cl)cc3)ccc2[nH]1.Cl [GW697465],83
16,Cn1ccc2ncnc(Oc3ccc(NC(=O)Nc4cccc(C(F)(F)F)c4)c(F)c3)c21,97.6
17,O=c1[nH]cc(-c2ccc(O)cc2)c2sc(-c3ccncc3)cc12 [GSK1033723],0
18,Cc1ccc2c(-c3ccnc(Nc4ccc(C(F)(F)F)cc4)n3)cnn2n1 [GW819776],14
19,CN1CCN(CCNc2nc3cc(Oc4ccc(NC(=O)Nc5cc(C(F)(F)F)ccc5F)cc4)ccc3[nH]2)CC1.Cl.Cl [GW768504],25

row,SMILES,%Inh [%]
1,Cc1ccc(C(=O)Nc2ccc(Oc3ccc4nc(NC(=O)C5CC5)cn4c3)c(F)c2)c(=O)n1-c1ccccc1,99.1
2,Nc1nccc(-c2ccc3c(N)n[nH]c3c2)n1 [GSK1034945],2
3,COc1cccc(CNC(=O)NC2CCN(c3ccnc(Nc4cc(OC)c(OC)c(OC)c4)n3)C2)c1 (centres unmarked) [GSK1379765],92.6
4,Cn1ccc2ncnc(Oc3ccc(NC(=O)Nc4cccc(C(F)(F)F)c4)c(Cl)c3)c21,90
5,CCNCC(Cc1ccccc1)NC(=O)c1cc(Br)c(-c2ccnc3[nH]ccc23)s1.Cl.Cl (centres unmarked) [GSK1383280],0
6,Cc1cccc(-c2nc(Nc3ccncc3)c3sccc3n2)n1 [GW869641],30
7,Cn1ccc2ncnc(Oc3ccc(NC(=O)Nc4cc(C(C)(C)C)on4)c(Cl)c3)c21,64
8,COc1cc2ncn(-c3cc(OCC4CCCCC4)c(C(N)=O)s3)c2cc1OC [GSK204559],64
9,CCn1c(-c2nonc2N)nc2cncc(CNC3CCNCC3)c21.Cl [SB-747651],0
10,O=C(Nc1cccc(C(F)(F)F)c1)c1cccc(Oc2ccc3nccn3n2)c1,12
11,COC(=O)c1cccc(NC(=O)NC2CCN(c3ccnc(Nc4cc(OC)c(OC)c(OC)c4)n3)C2)c1 (centres unmarked) [GSK1379767],86
12,Cn1cc(-c2cccc3c(N)c(C(N)=O)nnc23)cn1,16
13,CCN1CCN(CCCC(=O)Nc2n[nH]c3nc(-c4ccc(O)cc4)c(Br)cc23)CC1 [SB-731579],0
14,COc1cccc(OC)c1C(=O)Nc1cccc(-c2nn3ccccc3c2-c2ccnc(Nc3cccc(F)c3)n2)c1 [GSK361065],42
15,Cl.Cl.NC[C@H](CC1CCCCC1)NC(=O)c1ccc(-c2ccnc3[nH]ccc23)s1 [GSK1581428],12
16,COc1cc2c(Nc3ccc(NC(=O)c4ccccc4)cc3)ncnc2cc1OCCCN1CCOCC1 [GSK301329],79
17,CC(=O)Nc1ccc(-c2cc3ncnc(SCC(=O)O)c3s2)cc1,84
18,C[C@@H]1CNc2c(sc3ccc4nc(-c5ccc(O)cc5)ccc4c23)C(=O)N1,9

# Test system: ERBB2
# Details: concentration: 1 μM,replicates: in singlicate; n = 1
row,SMILES,%Inh [%]
1,CS(=O)(=O)c1cccc(CNc2nc(Nc3ccc4c(c3)[C@@H]3C[C@@H]4CNC3=O)ncc2C(F)(F)F)c1,15
2,CSc1nccc(-c2c(-c3ccc(F)cc3)ncn2CCCN2CCOCC2)n1.Cl [SB-217146],7
3,O=C1NCCc2[nH]c(-c3ccncc3)cc21,0
4,FC(F)(F)c1cc(Br)cc(Nc2nccc(-c3cnn4ncccc34)n2)c1 [GW810578],0
5,CN(c1ccc2c(c1)nc(NCc1ccc(F)cc1)n2C)c1ccnc(Nc2ccc(CS(C)(=O)=O)cc2)n1.Cl [GW813244],17
6,Cc1ccc(CC(=O)N2CCc3cc(-c4cn(C)c5ncnc(N)c45)ccc32)cc1 [GSK2634758],0
7,O=C(NCC1CC1)c1ccc(-c2cc(C(=O)NC3CC3)ccc2F)cc1 [GW810445],11
8,CCn1c(-c2nonc2N)nc2cncc(Br)c21 [SB-738004],60
9,CN1CCN(CCCNc2nccc(-c3c(-c4ccc(F)cc4)nn4cc(C(N)=O)ccc34)n2)CC1 [GW622475],24
10,O=C(NOCC1CC1)c1cc(Br)c(F)c(F)c1Nc1ccc(I)cc1Cl,44
11,Cc1n[nH]c2cc(Nc3ccnc(Nc4cccc(CN5CCOCC5)c4)n3)ccc12 [GW682569],27
12,C[C@@H]1CCN(C(=O)N2CCCC2)C[C@@H]1N(C)c1ncnc2[nH]ccc12,10
13,CS(=O)c1ccc(-c2coc3ccc(-c4n[nH]c(=O)o4)cc23)cc1 (centres unmarked),0
14,CC(C(=O)NC1CCN(c2ccnc(Nc3ccc(F)cc3)n2)C1)c1ccc(Cl)cc1 (centres unmarked) [GSK1379713],25
15,COC(=O)Nc1nc2cc(Oc3ccc(NC(=O)Nc4cc(C(F)(F)F)ccc4Cl)cc3)ccc2[nH]1.Cl [GW697465],45
16,Cn1ccc2ncnc(Oc3ccc(NC(=O)Nc4cccc(C(F)(F)F)c4)c(F)c3)c21,10
17,O=c1[nH]cc(-c2ccc(O)cc2)c2sc(-c3ccncc3)cc12 [GSK1033723],28
18,Cc1ccc2c(-c3ccnc(Nc4ccc(C(F)(F)F)cc4)n3)cnn2n1 [GW819776],0
19,CN1CCN(CCNc2nc3cc(Oc4ccc(NC(=O)Nc5cc(C(F)(F)F)ccc5F)cc4)ccc3[nH]2)CC1.Cl.Cl [GW768504],0

row,SMILES,%Inh [%]
1,Cc1ccc(C(=O)Nc2ccc(Oc3ccc4nc(NC(=O)C5CC5)cn4c3)c(F)c2)c(=O)n1-c1ccccc1,30
2,Nc1nccc(-c2ccc3c(N)n[nH]c3c2)n1 [GSK1034945],6
3,COc1cccc(CNC(=O)NC2CCN(c3ccnc(Nc4cc(OC)c(OC)c(OC)c4)n3)C2)c1 (centres unmarked) [GSK1379765],17
4,Cn1ccc2ncnc(Oc3ccc(NC(=O)Nc4cccc(C(F)(F)F)c4)c(Cl)c3)c21,29
5,CCNCC(Cc1ccccc1)NC(=O)c1cc(Br)c(-c2ccnc3[nH]ccc23)s1.Cl.Cl (centres unmarked) [GSK1383280],3
6,Cc1cccc(-c2nc(Nc3ccncc3)c3sccc3n2)n1 [GW869641],29
7,Cn1ccc2ncnc(Oc3ccc(NC(=O)Nc4cc(C(C)(C)C)on4)c(Cl)c3)c21,81
8,COc1cc2ncn(-c3cc(OCC4CCCCC4)c(C(N)=O)s3)c2cc1OC [GSK204559],0
9,CCn1c(-c2nonc2N)nc2cncc(CNC3CCNCC3)c21.Cl [SB-747651],21
10,O=C(Nc1cccc(C(F)(F)F)c1)c1cccc(Oc2ccc3nccn3n2)c1,0
11,COC(=O)c1cccc(NC(=O)NC2CCN(c3ccnc(Nc4cc(OC)c(OC)c(OC)c4)n3)C2)c1 (centres unmarked) [GSK1379767],51
12,Cn1cc(-c2cccc3c(N)c(C(N)=O)nnc23)cn1,14
13,CCN1CCN(CCCC(=O)Nc2n[nH]c3nc(-c4ccc(O)cc4)c(Br)cc23)CC1 [SB-731579],24
14,COc1cccc(OC)c1C(=O)Nc1cccc(-c2nn3ccccc3c2-c2ccnc(Nc3cccc(F)c3)n2)c1 [GSK361065],61
15,Cl.Cl.NC[C@H](CC1CCCCC1)NC(=O)c1ccc(-c2ccnc3[nH]ccc23)s1 [GSK1581428],22
16,COc1cc2c(Nc3ccc(NC(=O)c4ccccc4)cc3)ncnc2cc1OCCCN1CCOCC1 [GSK301329],72
17,CC(=O)Nc1ccc(-c2cc3ncnc(SCC(=O)O)c3s2)cc1,6
18,C[C@@H]1CNc2c(sc3ccc4nc(-c5ccc(O)cc5)ccc4c23)C(=O)N1,26

# — article PMC5540273 (PLoS ONE, 2017)
